# PLC-beta3 inh: blocks human PLC-beta3 enzyme activity. Q01970. Purified PLC-beta3, fluorogenic substrate, fluorescence. inhibition, % at 12.2 µM. 370,000 compounds, 0.18% hits; in the data active = inhibition above about 11%;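 also: 0% = median of compound wells on plate and 100% = full blocker control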
# PLC-gamma1 inh: inhibitors of human phospholipase C gamma1. P19174. purified PLC-gamma1, fluorogenic substrate, fluorescence. inhibition, % at 12.2 µM. 370,000 compounds, 0.84% hits. AID 720700; in the data active = inhibition above about 9.5%
# ADAM17 inh: ADAM17 inhibition, QFRET primary screen | recombinant ADAM17, EDANS/DABCYL FRET peptide cleavage | P78536 | inhibition, % at 6.95 µM | 370,000 compounds, 0.83% hits;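 active = inhibition above the mean of compounds lying between control limits plus 3 SD, set per campaign, cut at about 8.5% in these data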;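 also: 0% = DMSO-only wells as the low control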
# ADAM10 inh: ADAM10 inhibition, QFRET primary screen; O14672; recombinant ADAM10, EDANS/DABCYL FRET peptide cleavage, 3 h; inhibition, % at 7 µM; 370,000 compounds, 0.62% hits; AID 720582;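 active = inhibition above a per-campaign cutoff equal to the mean of compounds falling between control-based bounds plus 3 SD, cut at about 20% in these data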;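 also: 0% = DMSO wells while the 100% control is not disclosed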
# Target sequence (O14672 214-748 limits assumed): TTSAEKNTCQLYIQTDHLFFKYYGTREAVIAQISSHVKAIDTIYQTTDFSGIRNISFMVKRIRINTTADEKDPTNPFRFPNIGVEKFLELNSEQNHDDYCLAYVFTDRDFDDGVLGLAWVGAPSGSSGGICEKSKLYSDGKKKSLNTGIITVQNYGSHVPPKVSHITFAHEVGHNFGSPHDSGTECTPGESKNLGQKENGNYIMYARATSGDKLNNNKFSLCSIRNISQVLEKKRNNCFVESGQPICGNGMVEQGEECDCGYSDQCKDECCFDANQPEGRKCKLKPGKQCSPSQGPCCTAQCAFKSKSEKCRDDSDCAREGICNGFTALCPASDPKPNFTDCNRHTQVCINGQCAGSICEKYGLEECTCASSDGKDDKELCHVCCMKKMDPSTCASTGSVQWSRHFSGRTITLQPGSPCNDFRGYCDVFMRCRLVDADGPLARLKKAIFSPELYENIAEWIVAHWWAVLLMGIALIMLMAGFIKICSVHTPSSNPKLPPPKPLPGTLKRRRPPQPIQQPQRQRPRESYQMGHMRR
# KLK7 zymogen act: activators of human kallikrein-7 zymogen; P49862; purified proKLK7, EDANS-DABCYL substrate fluorescence; 100% is mature enzyme control, 0% vehicle; activation, % at 7 µM; 370,000 compounds, 0.9% hits;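 active = activation above the mean of all tested compounds plus 3 SD, computed per campaign excluding outliers beyond control limits, cut at about 13% in these data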
# ADAM10 counter: counter-screen for ADAM17 exosite inhibitors: inhibitors of human ADAM10; shares compounds with ADAM17 inh; recombinant ADAM10, EDANS/DABCYL FRET peptide cleavage, 3 h; inhibition, % at 6.95 µM; 2,900 compounds, 47% hits;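 active = mean inhibition over the triplicate runs exceeds the activity threshold set in the earlier primary screen, cut at about 20% in these data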;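 also: 0% = DMSO wells and 100% = marimastat wells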
# ADAM17 confirm: confirmation of inhibitors of human ADAM17; inhibition, % at 6.95 µM; shares compounds with ADAM17 inh; 2,900 compounds, 65% hits; AID 743257; recombinant ADAM17, EDANS/DABCYL QFRET peptide cleavage;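 active = mean inhibition across replicates above the hit cutoff set in the primary screen, cut at about 8.5% in these data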;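 also: 0% = DMSO wells and 100% = marimastat wells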
# * hit, by the source's call; x = not tested or not shown. Sampled rows, rich in hits. Any-hit rate of the full collection: about 2.9%.
SMILES,PLC-beta3 inh,PLC-gamma1 inh,ADAM17 inh,ADAM10 inh,KLK7 zymogen act,ADAM10 counter,ADAM17 confirm
Cc1ccc(S(=O)(=O)N2C[C@@H](C)[C@]3(C2)[C@H](O)[C@H](OC(=O)NCc2ccccc2F)C[C@H]2C(=O)N(c4ccccc4)C(=O)[C@H]23)cc1,3,2,9.2*,14,0,37*,20*
C[C@H](NC(=O)c1nc[nH]c1C(=O)NCc1ccc(CNC(=O)OC(C)(C)C)cc1)C(=O)OCc1ccccc1,3,3,10*,15,1,37*,21*
CC(=O)c1cccc(NC(=O)c2ccc(N(Cc3ccccc3C)S(C)(=O)=O)cc2)c1,0,6,3,11,1,x,x
CCOC(=O)CSc1ccc(-c2nc3cc(C)c(C)cc3[nH]2)cn1,-68,-49,-44,-235,5,x,x
COc1ccc2c(CN3CCOCC3)cc(=O)oc2c1,-7,-7,-11,-43,1,x,x
COc1ccc(O)c(/C=N/NC(=O)c2ccc(CSc3nc(C)cc(C)n3)cc2)c1,-42,-31,14*,19,-3,10,9.5*
CC(C)(C)OC(=O)NCCCC[C@H](NC(=O)c1nc[nH]c1C(=O)NCc1ccccc1)C(=O)OC(C)(C)C,2,3,9.2*,17,0,35*,20*
Cc1cccc(C)c1NC(=O)C1(C)CSCC(=O)N1CCc1c[nH]c2ccccc12 (stereo not given),5,3,11*,-5,0,1,4
COc1ccc(C(=O)Nc2cc(OC)c(Cl)cc2Cl)cc1,1,2,0,0,0,x,x
COc1ccc(Cl)cc1NC(=S)NCCC(c1ccccc1)c1ccccc1,-2,0,9.8*,11,0,20*,9
Cc1ccc(C)c(NC(=O)CN(C)C(=O)c2ccc(COc3ccccc3)cc2)c1,7,8,11*,7,0,7,6
O=C(N[C@@H]1C[C@@H]2O[C@@H](CO)CC[C@@H]2O[C@@H]1CCc1ccc(-c2cccnc2)cc1)c1cccc(F)c1,-6,2,-4,1,0,x,x
Nc1nc(N)c(Br)c(Nc2ccc(Cl)c(Cl)c2)n1,-7,1,10*,10,0,7,6
CC(=O)OCC(=O)[C@@]12OC3(CCCC3)O[C@@H]1C[C@H]1[C@@H]3CCC4=CC(=O)C=C[C@]4(C)[C@@]3(F)[C@@H](O)C[C@@]12C,0,6,8.7*,19,1,8,6
O=C(C(=O)N1CCN(S(=O)(=O)c2cccc3ccccc23)CC1)c1cccc(C(F)(F)F)c1,3,1,5,12,1,x,x
Brc1cccc(-c2nc3c4ccccc4ccn3c2Cc2ccsc2)c1,-49,-28,-7,-25,-4,x,x
Cc1ccc2c(COC(=O)CC3Sc4ccccc4NC3=O)cc(=O)oc2c1C (stereo not given),-2,-2,-4,-11,-1,x,x
Cc1ccc2nc(-c3ccc(NC(=O)CSc4nnc(-c5cc(-c6ccc(F)cc6)n[nH]5)n4N)cc3)sc2c1,-39,-29,-53,-150,5,x,x
CC1=C[C@]2(C[N+](Cc3ccccc3)=C(N)N2)n2c(=O)n(-c3ccccc3)c(=O)n2C1,1,-4,3,-2,0,x,x
CCOC(=O)N1CCN(C(=O)C[C@@H]2C[C@@]3(C(=O)OC)CC(C)(C)CC=C3N(Cc3cccc4ccccc34)C2=O)CC1,-1,3,4,13,1,x,x
COc1ccc(OCCCC(=O)Nc2cccc(SC)c2)cc1,0,4,2,11,0,x,x
O=C1C(Cc2ccccc2)NC(=S)N1c1ccccc1 (stereo not given),8,8,10*,13,-1,-2,2
Cc1ccc(S(=O)(=O)N2C[C@H]3C(=O)C[C@@H](c4cccc(C)c4)N(S(=O)(=O)c4ccc(C)cc4)[C@H]3C[C@H]2c2ccccc2)cc1,5,9,8.9*,4,-1,10,7
COc1ccc(CCNc2oc(COc3ccc(Br)cc3)nc2C#N)cc1OC,-1,6,10*,18,0,34*,19*
CN1CCN(c2ccc3c(c2)Oc2ccccc2CN(Cc2cn(Cc4cccc(C(F)(F)F)c4)nn2)S3(=O)=O)CC1,3,3,3,4,0,x,x
SMILES,PLC-beta3 inh,PLC-gamma1 inh,ADAM17 inh,ADAM10 inh,KLK7 zymogen act,ADAM10 counter,ADAM17 confirm
COc1ccc(C(C(=O)N(C)C2CCCC2)N(Cc2ccc(F)cc2)C(=O)c2csc(N3CCOCC3)n2)cc1OC (stereo not given),-1,0,-2,-7,1,x,x
O=C(NC(Cc1c[nH]c2ccccc12)C(=O)OCC(=O)c1cccc2ccccc12)c1cccs1 (stereo not given),-14,-8,9.5*,10,-6,9,8.9*
COc1ccccc1OCCNC(=O)CN1C(=O)NC2(CCCC2)C1=O,-3,5,9.3*,-1,0,8,8
Cc1ccc(C2c3c(n[nH]c3C)C(=O)N2Cc2ccccc2)cc1 (stereo not given),1,0,2,13,0,x,x
COc1cccc(C(=O)OCn2nnc3ccccc3c2=O)c1OC,7,4,8.9*,6,0,0,0
CCOC(=O)N1CCN(S(=O)(=O)c2ccc(C(=O)NNc3nc4c(C)cc(C)cc4s3)cc2)CC1,-142,-111,9.7*,16,-1,29*,23*
CCOc1ccc(Oc2ccc(NS(=O)(=O)c3cc(C(=O)O)ccc3Cl)cc2)cc1,-13,7,14*,-1,-1,5,11*
Cc1ccc(S(=O)(=O)N2CCC(C(=O)OC(C)C(=O)NCc3ccccc3)CC2)cc1C (stereo not given),-3,5,9.7*,15,0,7,7
CCCN(C(=O)CSc1nnc(-c2ccc3c(c2)OCO3)o1)C1CCS(=O)(=O)C1 (stereo not given),2,1,-1,-10,1,x,x
CC(=O)c1ccc(NC(=O)C(C)OC(=O)C2CCN(c3ccc(C(F)(F)F)cn3)CC2)cc1 (stereo not given),0,9,9.0*,12,0,14,9.1*
O=C(Nc1ccccn1)N1CCOCC1,-1,1,0,9,1,x,x
CC(C)[C@H](NC(=O)[C@H](C)NC(=O)OC(C)(C)C)C(=O)N1CCC2CCN(Cc3ccccc3)CC21 (stereo not given in full),0,-3,-7,-18,-1,x,x
COc1ccc(Nc2oc(COc3ccc(Cl)cc3)nc2C#N)cc1,-5,-2,13*,26*,0,31*,18*
